From paper PMC5540273 (PLoS ONE, 2017)
Like-named read-outs stand apart in the source and are kept apart here.

How the values were obtained:
TAOK3 = conditions: concentration: 1 μM, replicates: in singlicate; n = 1
TBK1 = conditions: concentration: 1 μM, replicates: in singlicate; n = 1
TEC = conditions: concentration: 1 μM, replicates: in singlicate; n = 1
TESK1 = conditions: concentration: 1 μM, replicates: in singlicate; n = 1
TGFBR1 = conditions: n = 1
TGFBR2 = conditions: concentration: 1 μM, replicates: in singlicate; n = 1
TIE1 = conditions: concentration: 1 μM, replicates: in singlicate; n = 1
TIE2 = test system: T1, TIE2; conditions: concentration: 1 μM, replicates: in singlicate; n = 1
T1 construct: gene TEK

TLK1 = conditions: concentration: 1 μM, replicates: in singlicate; n = 1
TLK2 = conditions: concentration: 1 μM, replicates: in singlicate; n = 1
TNIK = conditions: concentration: 1 μM, replicates: in singlicate; n = 1
TNK1 = conditions: concentration: 1 μM, replicates: in singlicate; n = 1
TNK2 = conditions: concentration: 1 μM, replicates: in singlicate; n = 1
TNNI3K = conditions: concentration: 1 μM, replicates: in singlicate; n = 1
TRKA = test system: T2, TRKA; conditions: concentration: 1 μM, replicates: in singlicate; n = 1
T2 construct: gene NTRK1

TRKB = conditions: concentration: 1 μM, replicates: in singlicate; n = 1
TRKC = test system: T3, TRKC; conditions: concentration: 1 μM, replicates: in singlicate; n = 1
T3 construct: gene NTRK3

TRPM6 = conditions: concentration: 1 μM, replicates: in singlicate; n = 1
TSSK1B = conditions: concentration: 1 μM, replicates: in singlicate; n = 1
TSSK3 = conditions: concentration: 1 μM, replicates: in singlicate; n = 1
[1] = concentration: 1 μM, replicates: in singlicate
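Note: KINOMEscan kinase panel screen.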

`Cc1cc(NCC(c2ccccc2)c2ccccc2)nc(NCc2ccc(C(F)(F)F)cc2)n1` [GW497681] was tested, and the “%Inh” value (TAOK3) was 0%, the “%Inh” value (TBK1) was 22% and the “%Inh” value (TEC) was 0%. For the same compound, the “%Inh” value (TESK1) was 13%, the “%Inh” value (TGFBR1; [1]) was 22% and the “%Inh” value (TGFBR2) was 0%. For the same compound, the “%Inh” value (TIE1) was 0%, the “%Inh” value (TIE2) was 0% and the “%Inh” value (TLK1) was 9%. The “%Inh” value (TLK2) was 0%, the “%Inh” value (TNIK) was 0% and the “%Inh” value (TNK1) was 0%. For the same compound, the “%Inh” value (TNK2) was 0%, the “%Inh” value (TNNI3K) was 0% and the “%Inh” value (TRKA) was 0%. For the same compound, the “%Inh” value (TRKB) was 14%, the “%Inh” value (TRKC) was 7% and the “%Inh” value (TRPM6) was 0%. The “%Inh” value (TSSK1B) was 0% and the “%Inh” value (TSSK3) was 4%.
With `Cc1cccc(-c2nc(-c3ccc(S(C)(=O)=O)cc3)sc2-c2ccnc(NCCc3ccccc3)c2)c1` the “%Inh” value (TAOK3) was 0%, the “%Inh” value (TBK1) was 24% and the “%Inh” value (TEC) was 0%. The “%Inh” value (TESK1) was 11%, the “%Inh” value (TGFBR1; [1]) was 26% and the “%Inh” value (TGFBR2) was 0%. For the same compound, the “%Inh” value (TIE1) was 14%, the “%Inh” value (TIE2) was 19% and the “%Inh” value (TLK1) was 6%. The “%Inh” value (TLK2) was 4%, the “%Inh” value (TNIK) was 10% and the “%Inh” value (TNK1) was 0%. The “%Inh” value (TNK2) was 0%, the “%Inh” value (TNNI3K) was 0% and the “%Inh” value (TRKA) was 0%. The “%Inh” value (TRKB) was 0%, the “%Inh” value (TRKC) was 15% and the “%Inh” value (TRPM6) was 0%. The “%Inh” value (TSSK1B) was 0% and the “%Inh” value (TSSK3) was 0%.
With `Cl.NC(=O)c1cccc(Nc2nccc(Nc3ccc(Oc4cccc(Cl)c4)c(Cl)c3)n2)c1` [GW659008] the “%Inh” value (TAOK3) was 0%, the “%Inh” value (TBK1) was 7% and the “%Inh” value (TEC) was 10%. The “%Inh” value (TESK1) was 40%, the “%Inh” value (TGFBR1; [1]) was 0% and the “%Inh” value (TGFBR2) was 12%. The “%Inh” value (TIE1) was 12%, the “%Inh” value (TIE2) was 1% and the “%Inh” value (TLK1) was 0%. For the same compound, the “%Inh” value (TLK2) was 0%, the “%Inh” value (TNIK) was 2% and the “%Inh” value (TNK1) was 77%. The “%Inh” value (TNK2) was 29%, the “%Inh” value (TNNI3K) was 4% and the “%Inh” value (TRKA) was 0%. For the same compound, the “%Inh” value (TRKB) was 0%, the “%Inh” value (TRKC) was 0% and the “%Inh” value (TRPM6) was 13%. The “%Inh” value (TSSK1B) was 0% and the “%Inh” value (TSSK3) was 4%.
With `CN1C(=O)C(Nc2ccc(Cl)c(C(=O)O)c2)=C(c2ccc(Cl)cc2)C1=O` [SB-404290] the “%Inh” value (TAOK3) was 19%, the “%Inh” value (TBK1) was 27% and the “%Inh” value (TEC) was 0%. For the same compound, the “%Inh” value (TESK1) was 0%, the “%Inh” value (TGFBR1; [1]) was 0% and the “%Inh” value (TGFBR2) was 0%. The “%Inh” value (TIE1) was 0%, the “%Inh” value (TIE2) was 14% and the “%Inh” value (TLK1) was 0%. The “%Inh” value (TLK2) was 0%, the “%Inh” value (TNIK) was 13% and the “%Inh” value (TNK1) was 13%. For the same compound, the “%Inh” value (TNK2) was 0%, the “%Inh” value (TNNI3K) was 0% and the “%Inh” value (TRKA) was 0%. For the same compound, the “%Inh” value (TRKB) was 0%, the “%Inh” value (TRKC) was 22% and the “%Inh” value (TRPM6) was 10%. For the same compound, the “%Inh” value (TSSK1B) was 0% and the “%Inh” value (TSSK3) was 0%.
With `Cc1ccc(-c2cc(-c3c[nH]nc3-c3ccccn3)ccn2)cc1` [GW684088] the “%Inh” value (TAOK3) was 0%, the “%Inh” value (TBK1) was 26% and the “%Inh” value (TEC) was 0%. The “%Inh” value (TESK1) was 0%, the “%Inh” value (TGFBR1; 1 µM) was 89% and the “%Inh” value (TGFBR2) was 77%. The “%Inh” value (TIE1) was 0%, the “%Inh” value (TIE2) was 13% and the “%Inh” value (TLK1) was 24%. For the same compound, the “%Inh” value (TLK2) was 10%, the “%Inh” value (TNIK) was 90.2% and the “%Inh” value (TNK1) was 19%. The “%Inh” value (TNK2) was 12%, the “%Inh” value (TNNI3K) was 0% and the “%Inh” value (TRKA) was 18%. For the same compound, the “%Inh” value (TRKB) was 22%, the “%Inh” value (TRKC) was 40% and the “%Inh” value (TRPM6) was 0%. For the same compound, the “%Inh” value (TSSK1B) was 0% and the “%Inh” value (TSSK3) was 10%.
In the case of `COC(=O)c1c(-c2ccccc2)c2cc(OC)ccc2c(=O)n1Cc1ccccc1`, the “%Inh” value (TAOK3) is reported as 0%, the “%Inh” value (TBK1) is reported as 0% and the “%Inh” value (TEC) is reported as 14%. For the same compound, the “%Inh” value (TESK1) was 20%, the “%Inh” value (TGFBR1; [1]) was 17% and the “%Inh” value (TGFBR2) was 0%. The “%Inh” value (TIE1) was 3%, the “%Inh” value (TIE2) was 0% and the “%Inh” value (TLK1) was 23%. The “%Inh” value (TLK2) was 0%, the “%Inh” value (TNIK) was 1% and the “%Inh” value (TNK1) was 0%. The “%Inh” value (TNK2) was 0%, the “%Inh” value (TNNI3K) was 0% and the “%Inh” value (TRKA) was 0%. The “%Inh” value (TRKB) was 0%, the “%Inh” value (TRKC) was 0% and the “%Inh” value (TRPM6) was 11%. The “%Inh” value (TSSK1B) was 10% and the “%Inh” value (TSSK3) was 0%.
With `CC(C)(C)c1ccc(C(=O)Nc2cn3cc(-c4cccnc4)ccc3n2)cc1` the “%Inh” value (TAOK3) was 0%, the “%Inh” value (TBK1) was 40% and the “%Inh” value (TEC) was 10%. The “%Inh” value (TESK1) was 4%, the “%Inh” value (TGFBR1; [1]) was 1% and the “%Inh” value (TGFBR2) was 7%. The “%Inh” value (TIE1) was 4%, the “%Inh” value (TIE2) was 27% and the “%Inh” value (TLK1) was 46%. For the same compound, the “%Inh” value (TLK2) was 5%, the “%Inh” value (TNIK) was 25% and the “%Inh” value (TNK1) was 0%. For the same compound, the “%Inh” value (TNK2) was 17%, the “%Inh” value (TNNI3K) was 0% and the “%Inh” value (TRKA) was 10%. The “%Inh” value (TRKB) was 11%, the “%Inh” value (TRKC) was 1% and the “%Inh” value (TRPM6) was 0%. The “%Inh” value (TSSK1B) was 0% and the “%Inh” value (TSSK3) was 0%.
With `Cn1ccc2ncnc(Oc3ccc(NC(=O)Nc4ccccc4)cc3)c21` the “%Inh” value (TAOK3) was 0%, the “%Inh” value (TBK1) was 30% and the “%Inh” value (TEC) was 0%. The “%Inh” value (TESK1) was 1%, the “%Inh” value (TGFBR1; [1]) was 0% and the “%Inh” value (TGFBR2) was 0%. For the same compound, the “%Inh” value (TIE1) was 0%, the “%Inh” value (TIE2) was 0% and the “%Inh” value (TLK1) was 2%. The “%Inh” value (TLK2) was 0%, the “%Inh” value (TNIK) was 3% and the “%Inh” value (TNK1) was 0%. The “%Inh” value (TNK2) was 0%, the “%Inh” value (TNNI3K) was 0% and the “%Inh” value (TRKA) was 4%. The “%Inh” value (TRKB) was 0%, the “%Inh” value (TRKC) was 15% and the “%Inh” value (TRPM6) was 0%. For the same compound, the “%Inh” value (TSSK1B) was 0% and the “%Inh” value (TSSK3) was 0%.
In the case of `CCn1c(-c2cccnc2O)nc2cnccc21` [SB-736715], the “%Inh” value (TAOK3) is reported as 0%, the “%Inh” value (TBK1) is reported as 0% and the “%Inh” value (TEC) is reported as 0%. For the same compound, the “%Inh” value (TESK1) was 0%, the “%Inh” value (TGFBR1; [1]) was 0% and the “%Inh” value (TGFBR2) was 0%. The “%Inh” value (TIE1) was 0%, the “%Inh” value (TIE2) was 6% and the “%Inh” value (TLK1) was 0%. The “%Inh” value (TLK2) was 0%, the “%Inh” value (TNIK) was 0% and the “%Inh” value (TNK1) was 8%. The “%Inh” value (TNK2) was 0%, the “%Inh” value (TNNI3K) was 0% and the “%Inh” value (TRKA) was 0%. For the same compound, the “%Inh” value (TRKB) was 3%, the “%Inh” value (TRKC) was 0% and the “%Inh” value (TRPM6) was 0%. The “%Inh” value (TSSK1B) was 0% and the “%Inh” value (TSSK3) was 0%.
In the case of `CS(=O)(=O)c1ccc(-c2nc3n(c2-c2ccncc2)CCC3)cc1` [SKF-105942], the “%Inh” value (TAOK3) is reported as 0%, the “%Inh” value (TBK1) is reported as 27% and the “%Inh” value (TEC) is reported as 7%. For the same compound, the “%Inh” value (TESK1) was 1%, the “%Inh” value (TGFBR1; [1]) was 15% and the “%Inh” value (TGFBR2) was 0%. For the same compound, the “%Inh” value (TIE1) was 8%, the “%Inh” value (TIE2) was 0% and the “%Inh” value (TLK1) was 0%. For the same compound, the “%Inh” value (TLK2) was 0%, the “%Inh” value (TNIK) was 0% and the “%Inh” value (TNK1) was 0%. The “%Inh” value (TNK2) was 42%, the “%Inh” value (TNNI3K) was 19% and the “%Inh” value (TRKA) was 0%. For the same compound, the “%Inh” value (TRKB) was 0%, the “%Inh” value (TRKC) was 0% and the “%Inh” value (TRPM6) was 0%. For the same compound, the “%Inh” value (TSSK1B) was 100% and the “%Inh” value (TSSK3) was 6%.
